According to PubChem BioAssay:
Records with an inconclusive call do not appear. The source made the active and inactive calls.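 Rule for the calls, unless noted: active = inhibition above 50%, about 3 SD of the validation set; inactive = the rest.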

Columns and labels:
[1] = rapamycin-like changes in RPL19A-GFP expression – cell-based, S. cerevisiae, multiplex flow cytometry, primary screen (AID 1862; in the data active = percent of DMSO control GFP below about 86%;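 note: lower values mimic rapamycin by blocking the RPL19A rise seen in DMSO cells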); details: S. cerevisiae RPL19A-GFP strain, flow cytometry fluorescence, 3 h; at 10 µM; stronger effect = lower value
[2] = TOR pathway GLN3 branch reporter MEP2-GFP changes – S. cerevisiae, multiplex flow cytometry, primary screen (AID 1867;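 active = GFP response, as percent of the DMSO control, above the screen-wide mean plus 3 SD, about 139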;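 note: median GFP channel fluorescence of barcode-gated MEP2-GFP cells measured by flow cytometry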); details: S. cerevisiae MEP2-GFP strain, 3 h, at 10 µM, stronger effect = higher value, 100% means same as DMSO wells
[3] = TOR pathway RTG branch CIT2 reporter changes – S. cerevisiae, GFP fusion, multiplex flow cytometry, primary screen (AID 1870;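 active = percent response above a set limit, the screen-wide mean plus 3 SD, cut at about 130% in these data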;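 note: barcoded CIT2-GFP strain pooled with four other GFP strains with rapamycin as positive control; median GFP fluorescence per well over plate mean of DMSO wells so 100% = DMSO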); details: S. cerevisiae CIT2-GFP expression, 3 h, at 10 µM, stronger effect = higher value
[4] = TOR pathway LAP4-GFP level changes – S. cerevisiae, multiplex flow cytometry, primary screen (AID 1873;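 active = GFP signal, as percent of the solvent control, above the screen mean plus 3 SD, about 149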); details: S. cerevisiae LAP4-GFP expression, 3 h, at 10 µM, stronger effect = higher value
[5] = yeast AGP1-GFP level changes, GLN3 branch – cell-based, multiplex flow cytometry, S. cerevisiae, primary screen (AID 1887;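 active = GFP signal above the screen-wide mean plus 3 SD, that is over about 124.5% of the solvent control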;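 note: AGP1-GFP fusion strain of S. cerevisiae within a five-strain barcoded multiplex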); details: 3 h, at 10 µM, stronger effect = higher value
[6] = reduced mouse 2C T cell binding to pMHC/ICAM-1 vesicles – MLPCN validation set, flow cytometry, LFA-1/ICAM-1 modulator project, pilot screen (AID 2523;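 active = response below a set limit, under 55% cells CD8-positive and vesicle-bound, and CD8 cells' 90th-percentile brightness under 279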;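 for vesicle binding response: mean PE anti-B7-1 fluorescence of CD8+ cells relative to row control; 100% = QL9-loaded vesicles with DMSO vehicle in the same plate row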); details: 2C mouse CD8+ T cells, at 7 µM, stronger effect = lower value; double positive events: measured here: CD8+/vesicle+ event percentage
[7] = biological target: Integrin beta-1 (Homo sapiens) + Integrin alpha-4 (Homo sapiens) (UniProt P13612+P05556); experiment: alpha4beta1 integrin LIBS antibody binding reduction – U937 cells, HUTS-21 mAb, flow cytometry, validation set, VLA-4 allosteric modulator project, pilot screen (AID 2674); details: HUTS-21 LIBS mAb binding, at 6.7 µM, stronger effect = higher value, binding induced by LDV ligand;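 note: antibody binding induced by the VLA-4 ligand LDV present at three times its Kd; 0% = LDV ligand with antibody and no compound and 100% = antibody without LDV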
[8] = calorie-restriction mimetic ROS inhibitors, yeast – validation compound set, pilot screen (AID 2706;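 active = superoxide response below 65% of plate, a cut near 3 SD across the whole screen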;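 note: yeast exposed to compound for one week at 30 degrees C before staining; 100% = mean of all compound wells on the same plate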); details: S. cerevisiae aging, superoxide DHE fluorescence; at 10 µM; stronger effect = lower value
[9] = biological target: Beta-adrenergic receptor kinase 1 (Homo sapiens) (UniProt P25098); experiment: GRK2 binders displacing RNA aptamer, biochemical, validation, human GRK2, bead flow cytometry (AID 488806;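 active = aptamer binding inhibition above 30%, about 3 SD of noise from non-fluorescent compounds; inactive = inhibition at or below 30%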); details: bead-bound GRK2, FAM-aptamer displacement, at 10 µM, stronger effect = higher value
[10] = biological target: Beta-2 adrenergic receptor (Homo sapiens) (UniProt P07550); experiment: agonist-induced loss of surface beta2AR – cell-based, FAP fluorogen, flow cytometry, validation set, pilot screen (AID 504459;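 active = percent response above 42, roughly 3 SD of non-fluorescent test compounds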;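 note: agonist-driven loss of surface beta2AR via internalization measured by FAP dye flow cytometry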); details: Am2.2-beta2AR cells, at 10 µM, stronger effect = higher value
[11] = biological target: AP-2 complex subunit beta (Homo sapiens) (UniProt P63010); experiment: beta-arrestin/AP2 interaction blockers – biochemical, validation set, GST-AP2 beads, flow cytometry, pilot screen (AID 504541;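 active = inhibition above 54%, about 3 SD of non-fluorescent compounds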;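 note: AP2 carries R879A mutation and is captured from E. coli lysate; bead-bound FITC arrestin peptide fluorescence measuring arrestin peptide binding to AP2; 0% = DMSO wells and 100% = excess unlabeled arrestin peptide control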); details: FITC arrestin peptide, at 10 µM, stronger effect = higher value, AP2 beta2 appendage fragment, R879A mutant
[12] = cytosolic pH regulators acting via V-ATPase – S. cerevisiae, pHLuorin, HTS validation (AID 504600; in the data active = response above about 15%;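 note: plate controls were DMSO for no effect and reference compound for full effect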); details: V-ATPase proton transport, at 10 µM, stronger effect = higher value
[13] = system: anti-desmoglein-3 scFv antibody binding to human DSG3; experiment: blockers of pathogenic pemphigus antibody–desmoglein-3 binding – biochemical, validation compound set, bead-based, flow cytometry, pilot screen (AID 588368;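 active = binding below the plate cutoff, the plate median minus 3 SD, with a reading above zero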;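 note: signal is the median channel fluorescence of bead-bound GFP antibody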); details: Protein G beads, DSG3-Fc, scFv-GFP binding, at 10 µM, stronger effect = lower value
[14] = Nile Red efflux blockade in pump-expressing yeast – validation compound set, multiplex, phenotypic, pilot screen (AID 588506;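 active = efflux inhibition above 0.42, the validation set average plus 4 SD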;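 note: Nile Red retained in cells so higher fluorescence means more efflux inhibition; 0 = negative control wells and 1 = enniatin B 25 µM full block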); details: S. cerevisiae pump-expressing triplex, Nile Red efflux flow cytometry; at 10 µM; stronger effect = higher value; the pumps come from Candida albicans
[15] = biological target: ATP-binding cassette sub-family B member 6 (Homo sapiens) (UniProt Q9NP58); experiment: blockers of ABCB6-driven porphyrin uptake – K562-ABCB6 cells, flow cytometry, validation set, pilot screen (AID 588550;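 active = inhibition above the screen-wide mean plus 3 SD, about 51%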;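 note: 0% = DMSO wells and 100% = benzethonium chloride 70 µM positive control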); details: K562-ABCB6 porphyrin accumulation, 1 h, at 10 µM, stronger effect = higher value
[16] = AML differentiation inducers, ER-HoxA9 marrow cells – cell-based, GFP/MAC1 double positive, flow cytometry, validation set, primary screen (AID 588685;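 active = differentiation response of at least 50%, scaled between solvent and reference control, from cells with both markers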;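 note: compound exposure lasts four days before antibody staining and flow analysis; 0% = DMSO wells and 100% = 5 µM fulvestrant positive control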); details: stronger effect = higher value, normalized: vehicle 0, fulvestrant 100

Sequence of Beta-2 adrenergic receptor (Homo sapiens) (P07550 whole entry, looked up): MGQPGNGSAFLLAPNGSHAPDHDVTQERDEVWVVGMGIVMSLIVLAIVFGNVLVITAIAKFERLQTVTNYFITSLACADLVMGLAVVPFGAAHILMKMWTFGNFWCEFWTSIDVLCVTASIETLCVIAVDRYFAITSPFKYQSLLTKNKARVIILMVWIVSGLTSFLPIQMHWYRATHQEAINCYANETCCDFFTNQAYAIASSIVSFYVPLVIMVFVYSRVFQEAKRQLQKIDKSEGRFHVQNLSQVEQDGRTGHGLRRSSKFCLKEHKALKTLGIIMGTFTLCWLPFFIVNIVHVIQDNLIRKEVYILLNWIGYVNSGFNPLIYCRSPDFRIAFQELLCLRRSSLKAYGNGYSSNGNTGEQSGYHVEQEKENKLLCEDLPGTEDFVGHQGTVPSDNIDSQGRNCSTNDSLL
Sequence of Integrin beta-1 (Homo sapiens) + Integrin alpha-4 (Homo sapiens) (P05556 whole entry, looked up): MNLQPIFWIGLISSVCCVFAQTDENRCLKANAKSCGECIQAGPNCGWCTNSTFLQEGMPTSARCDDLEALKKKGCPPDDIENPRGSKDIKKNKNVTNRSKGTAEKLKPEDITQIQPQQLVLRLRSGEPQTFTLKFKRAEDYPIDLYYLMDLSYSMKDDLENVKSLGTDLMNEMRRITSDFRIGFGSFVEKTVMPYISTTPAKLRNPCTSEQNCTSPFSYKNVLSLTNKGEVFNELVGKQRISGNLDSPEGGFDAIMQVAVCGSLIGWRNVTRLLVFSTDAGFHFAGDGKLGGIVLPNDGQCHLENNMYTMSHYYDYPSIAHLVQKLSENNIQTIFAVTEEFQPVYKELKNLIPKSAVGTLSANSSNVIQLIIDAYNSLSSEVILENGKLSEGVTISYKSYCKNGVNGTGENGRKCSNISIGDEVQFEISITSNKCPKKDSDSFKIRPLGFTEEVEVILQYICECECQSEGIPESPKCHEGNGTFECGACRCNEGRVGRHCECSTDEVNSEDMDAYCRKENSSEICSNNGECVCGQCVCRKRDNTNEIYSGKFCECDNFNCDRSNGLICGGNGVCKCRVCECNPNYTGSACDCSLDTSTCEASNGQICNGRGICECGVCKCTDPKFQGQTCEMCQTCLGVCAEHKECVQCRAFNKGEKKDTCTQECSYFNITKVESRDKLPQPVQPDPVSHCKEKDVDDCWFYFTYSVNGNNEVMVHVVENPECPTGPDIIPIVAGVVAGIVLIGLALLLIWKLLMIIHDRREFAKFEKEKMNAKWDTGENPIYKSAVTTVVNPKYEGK
Sequence of Integrin beta-1 (Homo sapiens) + Integrin alpha-4 (Homo sapiens) (P13612 whole entry, looked up): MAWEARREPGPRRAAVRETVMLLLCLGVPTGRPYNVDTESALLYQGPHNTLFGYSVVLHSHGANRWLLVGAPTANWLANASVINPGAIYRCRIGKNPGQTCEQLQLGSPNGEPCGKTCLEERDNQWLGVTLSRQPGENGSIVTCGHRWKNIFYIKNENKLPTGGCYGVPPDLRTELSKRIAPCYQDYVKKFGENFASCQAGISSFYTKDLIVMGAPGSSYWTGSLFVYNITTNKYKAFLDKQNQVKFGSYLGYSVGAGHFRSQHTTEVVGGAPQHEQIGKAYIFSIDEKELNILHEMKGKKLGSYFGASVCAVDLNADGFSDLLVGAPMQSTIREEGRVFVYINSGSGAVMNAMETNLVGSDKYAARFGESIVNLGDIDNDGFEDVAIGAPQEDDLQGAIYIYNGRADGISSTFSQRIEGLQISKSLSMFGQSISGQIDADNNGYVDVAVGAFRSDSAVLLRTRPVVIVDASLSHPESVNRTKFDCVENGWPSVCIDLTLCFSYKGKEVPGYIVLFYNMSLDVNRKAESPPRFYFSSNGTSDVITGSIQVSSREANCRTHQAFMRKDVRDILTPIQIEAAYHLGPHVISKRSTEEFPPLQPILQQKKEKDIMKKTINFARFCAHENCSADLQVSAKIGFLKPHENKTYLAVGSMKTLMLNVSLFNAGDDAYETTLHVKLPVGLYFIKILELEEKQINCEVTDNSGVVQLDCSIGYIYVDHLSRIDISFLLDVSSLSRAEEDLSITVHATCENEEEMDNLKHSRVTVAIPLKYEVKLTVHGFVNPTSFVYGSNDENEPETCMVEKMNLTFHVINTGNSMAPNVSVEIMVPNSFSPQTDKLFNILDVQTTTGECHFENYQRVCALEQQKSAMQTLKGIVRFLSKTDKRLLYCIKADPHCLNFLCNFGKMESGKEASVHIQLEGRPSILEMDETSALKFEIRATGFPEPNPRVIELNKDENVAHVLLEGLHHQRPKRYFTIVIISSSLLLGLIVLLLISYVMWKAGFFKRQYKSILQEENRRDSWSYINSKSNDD
Sequence of ATP-binding cassette sub-family B member 6 (Homo sapiens) (Q9NP58 whole entry, looked up): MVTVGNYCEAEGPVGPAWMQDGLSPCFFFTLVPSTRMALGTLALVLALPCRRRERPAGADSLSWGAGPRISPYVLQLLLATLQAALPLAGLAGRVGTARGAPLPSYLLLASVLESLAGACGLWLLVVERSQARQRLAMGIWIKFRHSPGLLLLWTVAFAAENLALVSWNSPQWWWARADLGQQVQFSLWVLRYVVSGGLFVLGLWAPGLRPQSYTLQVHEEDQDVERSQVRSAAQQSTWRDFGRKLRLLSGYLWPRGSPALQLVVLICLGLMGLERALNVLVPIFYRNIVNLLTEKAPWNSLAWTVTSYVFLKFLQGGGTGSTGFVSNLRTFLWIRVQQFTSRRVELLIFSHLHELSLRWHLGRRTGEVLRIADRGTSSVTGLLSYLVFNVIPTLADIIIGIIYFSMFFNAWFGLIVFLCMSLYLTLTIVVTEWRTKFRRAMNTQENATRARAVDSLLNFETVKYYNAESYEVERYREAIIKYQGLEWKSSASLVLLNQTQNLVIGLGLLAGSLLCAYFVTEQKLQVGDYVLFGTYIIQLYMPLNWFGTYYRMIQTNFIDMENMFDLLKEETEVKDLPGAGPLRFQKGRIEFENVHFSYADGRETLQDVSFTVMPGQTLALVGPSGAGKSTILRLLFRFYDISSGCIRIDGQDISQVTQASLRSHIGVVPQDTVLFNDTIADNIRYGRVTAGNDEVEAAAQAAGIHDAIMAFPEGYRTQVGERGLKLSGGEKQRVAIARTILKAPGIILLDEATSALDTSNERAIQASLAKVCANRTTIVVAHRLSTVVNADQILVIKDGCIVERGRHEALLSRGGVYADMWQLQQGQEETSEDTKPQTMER
Sequence of AP-2 complex subunit beta (Homo sapiens) (P63010 whole entry, looked up, the tested form may be a part, one chain of several): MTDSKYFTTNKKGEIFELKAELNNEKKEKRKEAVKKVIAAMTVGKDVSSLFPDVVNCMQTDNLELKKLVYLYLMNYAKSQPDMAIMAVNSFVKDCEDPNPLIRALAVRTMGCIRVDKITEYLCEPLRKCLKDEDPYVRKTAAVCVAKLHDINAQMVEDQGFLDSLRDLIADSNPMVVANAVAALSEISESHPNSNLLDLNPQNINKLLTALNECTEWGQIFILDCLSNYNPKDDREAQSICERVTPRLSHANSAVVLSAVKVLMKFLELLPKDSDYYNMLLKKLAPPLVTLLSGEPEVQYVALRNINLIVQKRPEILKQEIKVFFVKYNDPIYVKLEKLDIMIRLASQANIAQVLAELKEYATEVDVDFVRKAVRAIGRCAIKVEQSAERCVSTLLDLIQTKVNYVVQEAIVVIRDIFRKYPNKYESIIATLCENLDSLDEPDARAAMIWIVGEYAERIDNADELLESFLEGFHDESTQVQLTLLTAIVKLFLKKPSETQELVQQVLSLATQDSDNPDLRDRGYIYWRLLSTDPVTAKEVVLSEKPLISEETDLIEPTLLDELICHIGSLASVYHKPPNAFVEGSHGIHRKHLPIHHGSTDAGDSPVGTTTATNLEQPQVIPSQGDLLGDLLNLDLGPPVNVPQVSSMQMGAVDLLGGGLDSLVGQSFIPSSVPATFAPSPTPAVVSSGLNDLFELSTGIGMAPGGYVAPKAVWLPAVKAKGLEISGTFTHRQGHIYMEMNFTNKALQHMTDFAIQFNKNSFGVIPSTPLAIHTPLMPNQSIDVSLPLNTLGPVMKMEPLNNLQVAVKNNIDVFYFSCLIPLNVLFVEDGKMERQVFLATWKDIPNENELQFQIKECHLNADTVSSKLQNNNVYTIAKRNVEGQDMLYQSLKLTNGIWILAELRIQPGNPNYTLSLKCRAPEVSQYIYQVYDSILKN
Sequence of Beta-adrenergic receptor kinase 1 (Homo sapiens) (P25098 whole entry, looked up): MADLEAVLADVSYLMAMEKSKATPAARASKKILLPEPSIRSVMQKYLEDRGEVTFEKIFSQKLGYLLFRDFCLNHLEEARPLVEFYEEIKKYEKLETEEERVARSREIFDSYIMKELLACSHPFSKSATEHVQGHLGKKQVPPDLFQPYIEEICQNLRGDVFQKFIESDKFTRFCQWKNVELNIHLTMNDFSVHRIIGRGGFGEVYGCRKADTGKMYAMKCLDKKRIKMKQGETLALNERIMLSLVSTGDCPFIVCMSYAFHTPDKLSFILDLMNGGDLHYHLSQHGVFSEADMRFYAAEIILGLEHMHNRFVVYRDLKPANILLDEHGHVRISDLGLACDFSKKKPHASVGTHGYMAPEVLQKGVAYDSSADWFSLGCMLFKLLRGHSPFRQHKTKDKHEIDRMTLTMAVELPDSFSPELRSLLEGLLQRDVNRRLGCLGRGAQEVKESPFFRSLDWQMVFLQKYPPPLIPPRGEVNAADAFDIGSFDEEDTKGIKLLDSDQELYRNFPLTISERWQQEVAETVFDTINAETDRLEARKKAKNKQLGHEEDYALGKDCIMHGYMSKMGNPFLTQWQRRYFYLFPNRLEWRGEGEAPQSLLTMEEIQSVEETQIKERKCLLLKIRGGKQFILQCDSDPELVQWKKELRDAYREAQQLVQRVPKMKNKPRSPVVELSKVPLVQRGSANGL

CNCCCC1c2ccccc2C=Cc2ccccc21
71.4%: double positive events [6]
inactive: percent of DMSO control GFP [1] 96.1% | GFP response vs DMSO [2] 116% | percent response of DMSO control [3] 108% | GFP response vs DMSO [4] 83.1% | GFP response, % of DMSO [5] 97% | vesicle binding response [6] 307% | inhibition [7] 8.4% | superoxide response (% of plate) [8] 103% | aptamer binding inhibition [9] -3% | response [10] 23.4% | inhibition [11] -2.69% | response [12] 0.79% | binding (% of control) [13] 101% | efflux inhibition (fraction of control) [14] 0.16 | inhibition [15] 9% | differentiation response [16] -3.28%

C=CCNC(=O)c1ccc(-c2cccc([N+](=O)[O-])c2)o1
52.6%: double positive events [6]
inactive: percent of DMSO control GFP [1] 98.8% | GFP response vs DMSO [2] 101% | percent response of DMSO control [3] 91.7% | GFP response vs DMSO [4] 107% | GFP response, % of DMSO [5] 95.1% | vesicle binding response [6] 773% | inhibition [7] 6.85% | superoxide response (% of plate) [8] 101% | aptamer binding inhibition [9] 3% | response [10] 9.11% | inhibition [11] -25% | response [12] -0.55% | binding (% of control) [13] 101% | efflux inhibition (fraction of control) [14] -0.34 | inhibition [15] 4% | differentiation response [16] 6.49%

CC1(C)Cc2ccccc2-c2nc(-c3ccccc3)oc(=O)c21
inactive: percent of DMSO control GFP [1] 102% | GFP response vs DMSO [2] 94.7% | percent response of DMSO control [3] 96.4% | GFP response vs DMSO [4] 107% | GFP response, % of DMSO [5] 112% | vesicle binding response [6] 149% | inhibition [7] 2.29% | superoxide response (% of plate) [8] 89.6% | aptamer binding inhibition [9] 4% | response [10] -10.1% | inhibition [11] -10.6% | response [12] -7.89% | binding (% of control) [13] 98.8% | efflux inhibition (fraction of control) [14] 0.08 | inhibition [15] 7% | differentiation response [16] -0.06%
63.3%: double positive events [6]

CC(C)(C)N1NC2(CCCCC2)NC1=S
inactive: percent of DMSO control GFP [1] 99.8% | GFP response vs DMSO [2] 113% | percent response of DMSO control [3] 118% | GFP response vs DMSO [4] 80.9% | GFP response, % of DMSO [5] 95.2% | vesicle binding response [6] 193% | inhibition [7] -3.24% | superoxide response (% of plate) [8] 125% | aptamer binding inhibition [9] -1% | response [10] -12.5% | inhibition [11] -12.7% | response [12] 0.59% | binding (% of control) [13] 104% | efflux inhibition (fraction of control) [14] 0.27 | inhibition [15] 7% | differentiation response [16] 1.64%
53.1%: double positive events [6]

O=C(CCCN1C(=O)/C(=C\c2cccc(Br)c2)SC1=S)Nc1cccnc1
inactive: percent of DMSO control GFP [1] 94.2% | GFP response vs DMSO [2] 104% | percent response of DMSO control [3] 95.8% | GFP response vs DMSO [4] 120% | GFP response, % of DMSO [5] 95.8% | vesicle binding response [6] 211% | inhibition [7] 2.3% | superoxide response (% of plate) [8] 98.5% | aptamer binding inhibition [9] 2% | response [10] 10.2% | inhibition [11] -4.08% | response [12] -5.34% | binding (% of control) [13] 101% | efflux inhibition (fraction of control) [14] 0.01 | inhibition [15] 5% | differentiation response [16] -12%
57.4%: double positive events [6]
